Measured values published in PubChem BioAssay AID623868 (Vanderbilt High Throughput Screening Facility, 2012).
Among all 2,100 compounds or so, about 760 (36%) were called active.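 Rule for the calls: active = thallium-flux fluorescence traces judged by eye to show enhanced or reduced glutamate response, manual score 1 or -1, so both directions (some results past the limit were not filed as active); inactive = the rest, including fluorescent or raised-baseline compounds.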 A selection follows.

test: non-GIRK thallium flux modulation in mGlu8 cells, confirmation, counter-screen for GIRK activator project, cell-based, HEK-293 rmGlu8, no GIRK (AID 623868); details: thallium flux fluorescence, at 10 µM, actives lie on both sides, codes: 1 enhancer, -1 blocker, 0 none, thallium stimulus containing EC20 glutamate;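 note: extra codes mark interference with 3 for fluorescent and 4 for baseline rise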

SMILES	manual score
COc1ccc(CC(=O)Nc2cc(=O)n(C)c(=O)n2C)cc1	0 (inactive)
COc1ccc(-c2nnc(NC(=O)c3ccc(S(=O)(=O)N4CCCc5ccccc54)cc3)o2)cc1	1 (active)
O=C(NC(NC(=S)Nc1ccc(Cl)cc1Cl)C(Cl)(Cl)Cl)c1cccc([N+](=O)[O-])c1 (stereo not given)	1 (active)
CCOC(=O)c1cc(-c2ccc(Cl)cc2)nc2c1c(C)nn2CCC#N	0 (inactive)
Fc1ccc(NC(=S)Nc2ccccc2OC(F)F)cc1Cl	0 (inactive)
Cc1ccsc1/C=N/NC(=O)c1sccc1C	1 (active)
Nc1c(C(O)(C(F)(F)F)C(F)(F)F)ccc2ccccc12	0 (inactive)
O=C(NC(=S)N1CCN(Cc2ccc3c(c2)OCO3)CC1)c1cccc(Br)c1	1 (active)
CCCn1c(SCc2nc3sc(C)c(C)c3c(=O)[nH]2)nc2ccccc2c1=O	1 (active)
COC(=O)c1cc2sccc2n1CC(=O)N1CCCc2ccccc21	0 (inactive)
CCOc1ccc(-c2nc(-c3ccncc3)no2)cc1OCC	0 (inactive)
CCN(CC)C(=O)COc1ccc2oc(C)c(C(=O)OC)c2c1	0 (inactive)
Cc1cc(C)nc(N(C#N)Cc2ccc(Br)cc2)n1	0 (inactive)
C=CCn1c(O)c(N=NC(=O)OC(C)(C)C)c2ccccc21	1 (active)
Clc1ccc2c(c1)-c1nnc(Br)n1-c1ccccc1S2	-1 (active)
COCCCNCCCOc1ccc(Cl)cc1Br	0 (inactive)
Cc1ccc(OCC(=O)Nc2ccc(C)c(S(=O)(=O)N3CCCCC3)c2)c([N+](=O)[O-])n1	0 (inactive)
CC1CCC(n2c(=S)[nH]c3ccccc3c2=O)CC1 (stereo not given)	1 (active)
CCc1cccc(CC)c1-n1c(SCC(=O)N2CCc3ccccc3C2)nnc1-c1cccnc1	0 (inactive)
CCCN1C(=O)/C(=C/c2ccc(N3CCCC3)c(C)c2)NC1=S	3 (inactive)
COc1ccc(-c2nnc(CSc3nc4ccccc4c(=O)n3C)o2)cc1OC	-1 (active)
CCC1(C)CC(c2csc(N)n2)CCO1 (stereo not given)	0 (inactive)
CC(C)(C)c1ccc(CN2C3=NCCCN3c3ccccc32)cc1	0 (inactive)
COC(=O)c1sc(NC(=S)NC(=O)c2cccc(C)c2)nc1C	1 (active)
Cc1cccc(-c2nc(CN3CCCC(C(=O)NC4CCCCC4)C3)c(C)o2)c1 (stereo not given)	0 (inactive)
Cc1ccc(-c2nnn(CC(=O)N3CCCCC3)n2)c(-n2cnnn2)c1	0 (inactive)
CC(C)Cn1cnc2sc3c(c2c1=N)CCCC3	0 (inactive)

SMILES	manual score
COC(=O)c1ccccc1NC(=S)NC(=O)COc1ccc(C)cc1	0 (inactive)
CCCN(CCC)C(=O)CSc1nc2ccccc2c(=O)n1C1CCCC1	-1 (active)
Cc1occc1C(=O)Nc1cccc(C(F)(F)F)c1	0 (inactive)
O=c1c2cc(Cl)ccc2[nH]c(=S)n1Cc1cccs1	1 (active)
Cc1sccc1C1C(C#N)=C(N)SC(N)=C1C#N	-1 (active)
N#Cc1ccc(-c2csc(NC3=NCCCCC3)n2)cc1	0 (inactive)
COc1ccc(-n2c(=O)[nH]cc(C(=O)Nc3ccc(NC(C)=O)cc3)c2=O)cc1	0 (inactive)
CCN(CC)CC(O)COCCC12CC3CC(CC(C3)C1)C2 (stereo not given)	0 (inactive)
Cc1ccc2nc(NCc3ccccc3)[nH]c2c1	0 (inactive)
CC(=O)Nc1ccc(S(=O)(=O)NC(C(=O)O)C2=CCC=CC2)cc1 (stereo not given)	0 (inactive)
C/C(=N\NC(=S)Nc1cccc(C)c1)c1cccc(N)c1	1 (active)
CCOC(=O)c1c(-c2ccc(C)o2)csc1NC(=S)NC(=O)N(C)C	1 (active)
Fc1cccc2sc(Nc3nnc(-c4ccco4)o3)nc12	1 (active)
COc1ccc2nc(/N=C/c3c(C)[nH]n(-c4ccc(C)cc4)c3=O)sc2c1	1 (active)
Cc1oc(-c2ccccc2F)nc1CS(=O)(=O)CC(=O)NCCN(C)C1CCCCC1	0 (inactive)
CC(C)C1Cc2c(sc3c2c(=O)n(Cc2ccccc2)c2nncn32)CO1 (stereo not given)	-0.5 (inactive)
CCn1cc(C(=O)N2CC=C(c3ccccc3)CC2)c(=O)c2ccc(C)nc21	-0.5 (inactive)
Cc1ccc(OCC(=O)NNC(=O)C(C)Sc2ncnc3sc(C)c(C)c23)cc1 (stereo not given)	1 (active)
O=C(CC(=O)Nc1ccccn1)Nc1ccccn1	0 (inactive)
Cc1noc(C)c1S(=O)(=O)N1CCC(Cc2ccccc2)CC1	0 (inactive)
CC(C)C(=O)Nc1cccc(NC(=O)c2cc3ccccc3o2)c1	0 (inactive)
CC(C)(C)C1CCc2[nH]nc(C(=O)O)c2C1 (stereo not given)	-1 (active)
Cc1ccc(NC(=O)COn2nnc3ccc(S(=O)(=O)N(C)C)cc32)cc1F	0 (inactive)
O=C(NC(=S)NCC1COc2ccccc2O1)c1ccccc1 (stereo not given)	0 (inactive)
COc1ccc(-c2c(S(=O)(=O)c3ccccc3)cnn2-c2ccccc2)cc1	0 (inactive)
O=[n+]1cc(-c2ccccc2)n([O-])c2c1CCC2	0 (inactive)
Cc1cc(=S)[nH]c2c(C)cccc12	1 (active)

SMILES	manual score
Cn1c(=O)c(NCCc2ccccc2)c2c3c(cccc31)C(=O)c1ccccc1-2	3 (inactive)
N=C1/C(=C/c2cccs2)C(=O)N=C2SN=C(SCc3ccccc3)N12	1 (active)
Cc1nc(NCCc2ccc(S(N)(=O)=O)cc2)c2c(C)c(C)sc2n1	1 (active)
Cc1ccc(Nc2n[nH]c(C)c2[N+](=O)[O-])cc1C	0 (inactive)
Cc1cccc(OCC(=O)NC(=S)Nc2ccccc2N2CCOCC2)c1	0 (inactive)
S=C(Nc1ccccc1Oc1ccccc1)Nc1cccc(Cl)c1Cl	1 (active)
CC(=O)Nc1ccc(SCC(=O)c2cc(C)n(-c3ccccc3F)c2C)cc1	0.5 (inactive)
Cc1ccc(-c2nnn(CC(=O)NC3CC4CCC3C4)n2)cc1 (stereo not given)	0 (inactive)
CCN(CC)c1ccc2cc(-c3nnc(-c4ccccc4)o3)c(=O)oc2c1	3 (inactive)
O=C1CN(C(=O)CSc2nc3cc(Cl)ccc3c(=O)n2Cc2ccccc2)c2ccccc2N1	1 (active)
Cc1cccc(NC(=S)NC(=O)c2cccs2)n1	1 (active)
COc1cccc(C(=O)NCc2cn3ccsc3n2)c1	0 (inactive)
CCCCOC(=O)Nc1ccc(C(=O)OCCC)cc1	0 (inactive)
CN1/C(=C\C=C2/C(=O)Oc3ccccc3C2=O)C(C)(C)c2ccccc21	3 (inactive)
CCCCN(Cc1ccccc1)S(=O)(=O)c1ccc2[nH]c(=O)oc2c1	0 (inactive)
Cc1ccc(Cn2c(SCC(=O)NCC3CCCO3)nc3c(sc4ccccc43)c2=O)cc1 (stereo not given)	0 (inactive)
CC1CCCCN1Cc1nc2c(c(=O)n(C)c(=O)n2C)n1CCc1ccccc1 (stereo not given)	0 (inactive)
Cc1c(N2C(=O)CS/C2=N\N=C\c2ccccc2O)c(=O)n(-c2ccccc2)n1C	0 (inactive)
COC(=O)c1ccc(CSc2ccc3nnc(-c4ccccc4)n3n2)o1	-1 (active)
CCC1(C)OCC(Cn2c3ccccc3c3ccccc32)O1 (stereo not given)	0 (inactive)
O=C(Nc1ccccc1-c1nnn(CC(=O)N2CCc3ccccc3C2)n1)C1CCC1	-1 (active)
CCCCOc1ccccc1C1C(C(=O)OC)=C(C)N(C)C(C)=C1C(=O)OC	0 (inactive)
CC1CC(C)CN(CCCn2c(=S)[nH]c3ccccc3c2=O)C1 (stereo not given)	1 (active)
COC(=O)c1ccc(NC(=S)NC(=O)c2cc(-c3ccccc3)nc3ccccc23)cc1	1 (active)
Cc1cc(Cl)ccc1OCC(=O)Nc1ccccc1N1CCOCC1	0 (inactive)
CC(C)CCn1c(S(=O)(=O)O)nc2ccccc21	0 (inactive)
CCOC(=O)C1CCCN(c2nc(C)nc3c2oc2ccccc23)C1 (stereo not given)	0 (inactive)

SMILES	manual score
CCCN(CCC)C(=S)NC(=O)c1ccc(-c2ccccc2)cc1	1 (active)
c1cn(C23CC4CC(CC(C4)C2)C3)cn1	0.5 (inactive)
O=C(NNc1ccccc1Br)C(=O)n1ccc2ccccc21	1 (active)
CCOC(=O)C1=C(C)NC(=O)NC1c1ccc(Br)o1 (stereo not given)	0 (inactive)
Cc1ccc(NC(=O)c2ccc(COc3ccc4c(c3)CCC4)cc2)c(C)c1	0 (inactive)
COc1ccc(C(=O)N2C(=S)NC(=O)/C2=C\c2ccc(C)cc2)cc1	0.5 (inactive)
COC(=O)c1ccc(N2C(=O)CC(Sc3n[nH]c(C)n3)C2=O)cc1 (stereo not given)	0 (inactive)
S=c1nc(-c2ccc(Br)cc2)oc2c1CCCC2	1 (active)
CC1(C)CC2CC(C)(CN2C(=S)NC(=O)c2ccccc2Cl)C1 (stereo not given)	1 (active)
COc1ccc(C(=O)NNC(=S)NC(=O)c2ccco2)cc1	1 (active)
O=C(N/N=C1\CCCc2ccccc21)c1ccc([N+](=O)[O-])cc1	1 (active)
NS(=O)(=O)c1ccc(NC(=O)C2COc3ccccc3O2)cc1 (stereo not given)	0 (inactive)
Cc1c(C(=O)O)c(=S)sn1CCOc1ccccc1	-1 (active)
O=C(CCn1c(=O)oc2ccccc21)N1CCN(c2ccccc2Cl)CC1	0 (inactive)
CCOC(=O)c1cnn2c1[nH]c(=O)c1ccccc12	1 (active)
S=C1NC(c2ccccc2)=NCN1c1ccc(Cl)cc1	1 (active)
CCN(CC)c1ccc2cc(C(=O)NNC(=O)c3ccc(S(=O)(=O)N4CCCCC4)cc3)c(=O)oc2c1	0 (inactive)
Cc1cc(NC(=O)Nc2ccccc2)n(-c2ccccc2)n1	0 (inactive)
CCCCc1ccc(NC(=S)Nc2cccnc2)cc1	0 (inactive)
CCCCCNc1nc(-c2ccccc2)cs1	0 (inactive)
CC(=O)CN1Cc2ccccc2/C1=N\C(=O)Nc1ccccc1	0 (inactive)
CCCN(CCC)CC(O)Cn1cc(/C=C/C(=O)c2cccs2)c2ccccc21 (stereo not given)	3 (inactive)
COc1cc(CNc2ccc(N3CCCC3)cc2)ccc1OCc1ccccc1	0 (inactive)
CC12CCC(C(=O)N(CSC(=S)N/N=C\c3ccccc3)C1=O)C2(C)C (stereo not given)	1 (active)
